Of roughly 7,900 targets only a part is listed; those with a hit were picked by preference. About 0.6% of all pairs of compound and target were hits. A number with no mark means an inactive call.
Key:
Assay in all cases: log2 fold change, soluble protein after heating vs DMSO (PISA); higher = thermal stabilisation; K562 cells, 10 uM, 30 min; active = over 0.2 and 3.5 SD of the protein, either way, in both replicates (recomputed)
[1] = compound: CC[C@@H]1C(=O)N(C)c2cnc(Nc3ccc(C(=O)NC4CCN(C)CC4)cc3OC)nc2N1C1CCCC1
Outline: (§1)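 K562 cells at 2×10^6 cells/mL were exposed to 10 μM compound for 30 min, then aliquots were heated for 3 min across 48°C-58°C, pooled, and extracted in PBS containing 0.5% NP-40 at 4°C. The supernatant after 21,000xg for 90 min was taken as soluble protein and measured by TMTpro 16plex LC-MS/MS with channel sums equalised. Thermal stability is reported relative to control samples, with values from duplicates. Fold changes are given on a log2 scale.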

volasertib = compound: CC[C@@H]1C(=O)N(C)c2cnc(Nc3ccc(C(=O)N[C@H]4CC[C@H](N5CCN(CC6CC6)CC5)CC4)cc3OC)nc2N1C(C)C [volasertib]
Outline: as §1

[2] = compound: CC[C@H](C)N1C=C(C2=C(C=C(C=C21)C3=CN=C(C=C3)N4CCNCC4)C(=O)NCC5=C(C=C(NC5=O)C)C)C
Outline: as §1

epoxomicin = compound: CC[C@H](C)[C@@H](C(=O)N[C@@H]([C@@H](C)O)C(=O)N[C@@H](CC(C)C)C(=O)[C@]1(CO1)C)NC(=O)[C@H]([C@@H](C)CC)N(C)C(=O)C [epoxomicin]
Outline: as §1

[3] = compound: CCn1c(C(=O)N(C2CC2)C2CC2)cc2c3c(ncn3C)c(Nc3cc(C)n(C)n3)nc21
Outline: as §1

[4] = compound: CCn1cc(-c2ccnc3[nH]c(-c4cccc(CN(C)C)c4)cc23)c(-c2ccc(NC(=O)N(C)C)cc2)n1
Outline: as §1

[5] = compound: CN(C)CC(=O)Nc1ccc2[nH]c(=O)c3ccccc3c2c1
Outline: as §1

rosiglitazone = compound: CN(CCOC1=CC=C(C=C1)C[C@H]2C(=O)NC(=O)S2)C3=CC=CC=N3 (racemic) [rosiglitazone]
Outline: as §1

[6] = compound: CN1C2=C(C3=C1C(=O)N(N=C3)CC4=CC(=CC=C4)N)SC(=C2)S(=O)C
Outline: as §1

[7] = compound: CN1CCC(CNc2ccc3ncc(-c4cccc(OC(F)(F)F)c4)n3n2)CC1
Outline: as §1

UniProt O43395, sequence (O43395 whole entry, looked up): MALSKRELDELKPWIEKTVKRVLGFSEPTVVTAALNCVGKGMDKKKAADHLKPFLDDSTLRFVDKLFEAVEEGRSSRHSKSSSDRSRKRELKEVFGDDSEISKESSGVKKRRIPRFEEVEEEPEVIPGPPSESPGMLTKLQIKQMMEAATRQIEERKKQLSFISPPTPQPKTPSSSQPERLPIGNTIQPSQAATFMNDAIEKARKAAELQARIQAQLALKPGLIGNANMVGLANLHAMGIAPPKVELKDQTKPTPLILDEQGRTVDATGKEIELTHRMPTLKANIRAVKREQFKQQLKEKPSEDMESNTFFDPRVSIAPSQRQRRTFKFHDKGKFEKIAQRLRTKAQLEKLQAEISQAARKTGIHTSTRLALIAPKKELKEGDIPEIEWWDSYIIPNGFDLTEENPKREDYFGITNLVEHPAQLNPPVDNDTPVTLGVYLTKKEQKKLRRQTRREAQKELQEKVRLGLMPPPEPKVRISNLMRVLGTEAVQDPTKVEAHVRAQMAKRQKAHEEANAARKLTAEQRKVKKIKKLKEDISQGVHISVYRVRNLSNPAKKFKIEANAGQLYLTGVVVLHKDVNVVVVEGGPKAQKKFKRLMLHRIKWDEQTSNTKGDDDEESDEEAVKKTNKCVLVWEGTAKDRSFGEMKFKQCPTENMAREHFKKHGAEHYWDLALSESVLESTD
UniProt Q15008, sequence (Q15008 whole entry, looked up): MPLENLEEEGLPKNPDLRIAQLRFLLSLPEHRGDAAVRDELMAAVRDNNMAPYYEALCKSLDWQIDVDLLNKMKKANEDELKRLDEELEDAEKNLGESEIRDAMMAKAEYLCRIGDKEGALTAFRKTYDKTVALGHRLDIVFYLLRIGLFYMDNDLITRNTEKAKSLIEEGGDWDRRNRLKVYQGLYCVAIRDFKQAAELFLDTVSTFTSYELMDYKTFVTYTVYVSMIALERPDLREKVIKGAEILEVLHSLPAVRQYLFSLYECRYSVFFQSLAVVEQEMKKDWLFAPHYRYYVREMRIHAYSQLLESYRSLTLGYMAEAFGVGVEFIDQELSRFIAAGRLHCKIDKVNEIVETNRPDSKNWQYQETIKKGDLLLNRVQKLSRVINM
UniProt P53801, sequence (P53801 whole entry, looked up): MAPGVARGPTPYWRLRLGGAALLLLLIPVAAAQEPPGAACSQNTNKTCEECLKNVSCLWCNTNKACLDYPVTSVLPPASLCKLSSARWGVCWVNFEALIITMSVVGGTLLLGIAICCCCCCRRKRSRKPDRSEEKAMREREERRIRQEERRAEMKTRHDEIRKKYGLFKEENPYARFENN
UniProt Q5JVF3, sequence (Q5JVF3 whole entry, looked up): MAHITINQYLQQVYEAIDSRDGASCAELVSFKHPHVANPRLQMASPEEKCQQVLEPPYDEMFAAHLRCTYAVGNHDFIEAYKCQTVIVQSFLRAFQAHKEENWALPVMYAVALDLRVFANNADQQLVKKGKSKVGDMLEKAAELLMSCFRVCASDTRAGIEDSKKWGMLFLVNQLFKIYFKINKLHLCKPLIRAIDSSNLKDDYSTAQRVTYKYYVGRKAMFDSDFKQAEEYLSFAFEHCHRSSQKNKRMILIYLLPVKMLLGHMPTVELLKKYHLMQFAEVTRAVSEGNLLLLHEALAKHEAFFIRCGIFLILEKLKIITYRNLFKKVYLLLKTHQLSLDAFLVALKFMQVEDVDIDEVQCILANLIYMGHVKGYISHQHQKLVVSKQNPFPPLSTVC
UniProt Q9NP80, sequence (Q9NP80 whole entry, looked up): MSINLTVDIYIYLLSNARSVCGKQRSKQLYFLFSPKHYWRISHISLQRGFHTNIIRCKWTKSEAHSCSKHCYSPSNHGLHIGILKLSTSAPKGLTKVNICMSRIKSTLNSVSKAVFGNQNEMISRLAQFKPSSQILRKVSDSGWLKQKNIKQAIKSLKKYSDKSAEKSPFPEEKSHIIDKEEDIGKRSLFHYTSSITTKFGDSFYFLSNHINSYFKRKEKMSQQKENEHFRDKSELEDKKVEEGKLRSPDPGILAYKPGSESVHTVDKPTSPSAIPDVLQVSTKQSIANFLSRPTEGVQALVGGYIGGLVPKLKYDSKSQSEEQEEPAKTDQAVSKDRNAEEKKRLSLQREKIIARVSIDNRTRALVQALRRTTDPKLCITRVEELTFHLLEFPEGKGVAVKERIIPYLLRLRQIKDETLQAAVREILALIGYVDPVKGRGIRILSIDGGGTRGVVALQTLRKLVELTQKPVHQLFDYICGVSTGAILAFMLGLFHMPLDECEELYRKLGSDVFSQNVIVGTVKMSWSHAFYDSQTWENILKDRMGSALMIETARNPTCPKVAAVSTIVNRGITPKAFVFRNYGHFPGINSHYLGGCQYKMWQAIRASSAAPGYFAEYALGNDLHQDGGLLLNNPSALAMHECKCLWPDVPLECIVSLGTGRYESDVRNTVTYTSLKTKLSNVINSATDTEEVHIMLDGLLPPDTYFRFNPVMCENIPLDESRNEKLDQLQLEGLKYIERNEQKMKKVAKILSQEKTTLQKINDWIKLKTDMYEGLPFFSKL
UniProt Q9H0R6, sequence (Q9H0R6 whole entry, looked up): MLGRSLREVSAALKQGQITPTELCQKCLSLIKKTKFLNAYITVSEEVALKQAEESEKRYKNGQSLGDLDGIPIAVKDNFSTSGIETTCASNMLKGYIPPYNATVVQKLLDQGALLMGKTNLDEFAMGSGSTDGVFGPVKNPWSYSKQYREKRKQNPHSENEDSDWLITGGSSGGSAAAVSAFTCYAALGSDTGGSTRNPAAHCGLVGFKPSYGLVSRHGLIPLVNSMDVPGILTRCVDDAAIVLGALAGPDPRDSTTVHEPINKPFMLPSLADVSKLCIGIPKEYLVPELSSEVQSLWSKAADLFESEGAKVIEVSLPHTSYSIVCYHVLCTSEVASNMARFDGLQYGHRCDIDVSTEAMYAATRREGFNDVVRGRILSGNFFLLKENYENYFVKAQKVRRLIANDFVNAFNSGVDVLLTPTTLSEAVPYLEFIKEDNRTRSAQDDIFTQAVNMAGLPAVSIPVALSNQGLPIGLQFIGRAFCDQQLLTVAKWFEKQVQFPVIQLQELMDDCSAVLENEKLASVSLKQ
UniProt Q13131, sequence (Q13131 whole entry, looked up): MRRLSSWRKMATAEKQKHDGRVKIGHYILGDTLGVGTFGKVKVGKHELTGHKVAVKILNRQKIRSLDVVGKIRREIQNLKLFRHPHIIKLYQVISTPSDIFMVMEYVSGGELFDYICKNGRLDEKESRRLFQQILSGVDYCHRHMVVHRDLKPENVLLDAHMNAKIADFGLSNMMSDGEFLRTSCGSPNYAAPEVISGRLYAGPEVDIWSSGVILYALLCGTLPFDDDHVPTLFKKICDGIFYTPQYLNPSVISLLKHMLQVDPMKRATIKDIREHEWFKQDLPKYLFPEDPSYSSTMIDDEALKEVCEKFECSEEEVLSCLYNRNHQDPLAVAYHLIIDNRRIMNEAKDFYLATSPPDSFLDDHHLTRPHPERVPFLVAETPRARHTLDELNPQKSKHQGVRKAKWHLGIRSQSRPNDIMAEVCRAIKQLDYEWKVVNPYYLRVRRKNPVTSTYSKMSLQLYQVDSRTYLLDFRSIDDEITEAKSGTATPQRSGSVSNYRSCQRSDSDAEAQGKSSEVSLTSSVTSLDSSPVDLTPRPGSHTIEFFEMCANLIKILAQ
UniProt Q99575, sequence (Q99575 whole entry, looked up): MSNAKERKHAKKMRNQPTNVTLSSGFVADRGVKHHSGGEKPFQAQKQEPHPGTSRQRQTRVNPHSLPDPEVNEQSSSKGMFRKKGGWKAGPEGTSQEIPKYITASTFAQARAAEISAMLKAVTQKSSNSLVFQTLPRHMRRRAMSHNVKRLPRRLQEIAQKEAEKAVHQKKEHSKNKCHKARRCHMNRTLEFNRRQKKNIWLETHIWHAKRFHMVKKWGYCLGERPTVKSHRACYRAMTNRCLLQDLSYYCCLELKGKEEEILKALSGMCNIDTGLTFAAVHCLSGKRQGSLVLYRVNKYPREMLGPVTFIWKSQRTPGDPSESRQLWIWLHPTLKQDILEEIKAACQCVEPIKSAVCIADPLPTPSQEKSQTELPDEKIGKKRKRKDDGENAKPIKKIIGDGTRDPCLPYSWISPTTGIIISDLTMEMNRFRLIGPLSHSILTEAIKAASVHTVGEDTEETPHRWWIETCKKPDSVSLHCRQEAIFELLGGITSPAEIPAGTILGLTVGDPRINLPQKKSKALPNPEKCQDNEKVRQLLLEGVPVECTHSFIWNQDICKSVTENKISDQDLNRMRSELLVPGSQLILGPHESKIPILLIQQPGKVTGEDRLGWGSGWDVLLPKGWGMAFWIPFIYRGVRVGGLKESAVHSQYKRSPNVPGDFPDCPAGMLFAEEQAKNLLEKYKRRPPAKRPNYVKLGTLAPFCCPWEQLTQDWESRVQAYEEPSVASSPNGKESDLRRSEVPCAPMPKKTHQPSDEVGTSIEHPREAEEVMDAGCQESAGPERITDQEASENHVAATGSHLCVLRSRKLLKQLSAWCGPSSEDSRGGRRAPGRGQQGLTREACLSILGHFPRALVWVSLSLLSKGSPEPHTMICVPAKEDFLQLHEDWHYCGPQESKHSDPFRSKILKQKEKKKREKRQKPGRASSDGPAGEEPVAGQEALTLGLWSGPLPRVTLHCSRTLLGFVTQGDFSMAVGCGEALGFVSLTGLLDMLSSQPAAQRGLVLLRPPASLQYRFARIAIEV

Target | log2 fold change [1] | log2 fold change (volasertib) | log2 fold change [2] | log2 fold change (epoxomicin) | log2 fold change [3] | log2 fold change [4] | log2 fold change [5] | log2 fold change (rosiglitazone) | log2 fold change [6] | log2 fold change [7]
PNPLA8 (UniProt Q9NP80) | -0.048 | -0.184 | -0.07 | 0.112 | -0.01 | -0.07 | 0.029 | 0.069 | 0.003 | -0.262 (active)
PRKAA1 isoform 2 (UniProt Q13131) | -0.035 | -0.154 | 0.04 | 0.017 | -0.026 | -0.052 | -0.007 | 0.016 | 0.001 | -0.254 (active)
POP1 (UniProt Q99575) | 0.069 | 0.092 | 0.02 | -0.001 | 0.006 | 0.028 | -0.019 | -0.025 | -0.009 | 0.075
PTTG1IP (UniProt P53801) | -0.223 | -0.05 | -0.154 | -0.017 | -0.176 | -0.01 | -0.041 | 0.011 | 0.009 | -0.771 (active)
PCID2 (UniProt Q5JVF3) | -0.032 | 0.016 | 0.072 | 0.027 | -0.149 | 0.035 | -0.021 | 0.064 | 0.055 | -0.086
PSMD6 (UniProt Q15008) | 0.09 | 0.18 | 0.01 | -0.247 | -0.009 | 0.063 | -0.023 | -0.029 | 0.029 | 0.061
QRSL1 (UniProt Q9H0R6) | 0.044 | -0.167 | 0.069 | 0.027 | -0.003 | -0.029 | 0.023 | 0.055 | -0.053 | -0.095
PRPF3 (UniProt O43395) | -0.114 | -0.34 (active) | 0.069 | 0.069 | -0.05 | -0.062 | 0.116 | 0.059 | 0.004 | -0.17

Reference: the supplement of paper PMC10849652
